ChEMBL document CHEMBL2218924, “A broad activity screen in support of a chemogenomic map for kinase signalling research and drug discovery” (Biochem J, 2013)

Key:
[1] = molecular target: Mitogen-activated protein kinase 11 (Homo sapiens) (UniProt Q15759); conditions: at 1 µM
[2] = molecular target: Mitogen-activated protein kinase 11 (Homo sapiens) (UniProt Q15759); conditions: at 10 µM
[3] = molecular target: T1, Serine/threonine-protein kinase Sgk1 (Homo sapiens) (UniProt O00141); conditions: at 1 µM
T1 sequence (whole entry): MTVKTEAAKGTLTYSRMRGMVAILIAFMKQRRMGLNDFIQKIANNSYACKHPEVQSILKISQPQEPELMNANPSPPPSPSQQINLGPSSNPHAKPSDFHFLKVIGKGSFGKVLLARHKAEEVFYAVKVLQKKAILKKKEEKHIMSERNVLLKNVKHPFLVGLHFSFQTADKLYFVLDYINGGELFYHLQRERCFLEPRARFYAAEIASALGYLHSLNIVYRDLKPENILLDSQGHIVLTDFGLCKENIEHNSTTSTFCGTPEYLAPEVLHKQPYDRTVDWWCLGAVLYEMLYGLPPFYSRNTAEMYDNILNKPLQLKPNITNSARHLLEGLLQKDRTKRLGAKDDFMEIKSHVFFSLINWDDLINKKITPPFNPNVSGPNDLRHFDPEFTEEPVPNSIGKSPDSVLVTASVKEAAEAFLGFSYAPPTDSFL

[4] = molecular target: T1, Serine/threonine-protein kinase Sgk1 (Homo sapiens); conditions: at 10 µM
[5] = molecular target: T2, Serine/threonine-protein kinase Sgk2 (Homo sapiens) (UniProt Q9HBY8); conditions: at 1 µM
T2 sequence (whole entry): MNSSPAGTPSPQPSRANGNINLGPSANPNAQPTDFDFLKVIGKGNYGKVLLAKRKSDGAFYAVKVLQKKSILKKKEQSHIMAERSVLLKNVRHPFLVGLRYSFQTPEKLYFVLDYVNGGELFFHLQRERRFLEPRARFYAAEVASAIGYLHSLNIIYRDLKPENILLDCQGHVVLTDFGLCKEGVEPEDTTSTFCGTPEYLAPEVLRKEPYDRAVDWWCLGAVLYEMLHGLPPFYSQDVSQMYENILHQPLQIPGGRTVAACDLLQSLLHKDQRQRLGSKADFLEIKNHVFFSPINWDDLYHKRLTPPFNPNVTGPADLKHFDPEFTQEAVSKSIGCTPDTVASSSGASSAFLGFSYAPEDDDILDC

[6] = molecular target: T2, Serine/threonine-protein kinase Sgk2 (Homo sapiens); conditions: at 10 µM
[7] = molecular target: T3, Serine/threonine-protein kinase Sgk3 (Homo sapiens) (UniProt Q96BR1); conditions: at 10 µM
T3 sequence (whole entry): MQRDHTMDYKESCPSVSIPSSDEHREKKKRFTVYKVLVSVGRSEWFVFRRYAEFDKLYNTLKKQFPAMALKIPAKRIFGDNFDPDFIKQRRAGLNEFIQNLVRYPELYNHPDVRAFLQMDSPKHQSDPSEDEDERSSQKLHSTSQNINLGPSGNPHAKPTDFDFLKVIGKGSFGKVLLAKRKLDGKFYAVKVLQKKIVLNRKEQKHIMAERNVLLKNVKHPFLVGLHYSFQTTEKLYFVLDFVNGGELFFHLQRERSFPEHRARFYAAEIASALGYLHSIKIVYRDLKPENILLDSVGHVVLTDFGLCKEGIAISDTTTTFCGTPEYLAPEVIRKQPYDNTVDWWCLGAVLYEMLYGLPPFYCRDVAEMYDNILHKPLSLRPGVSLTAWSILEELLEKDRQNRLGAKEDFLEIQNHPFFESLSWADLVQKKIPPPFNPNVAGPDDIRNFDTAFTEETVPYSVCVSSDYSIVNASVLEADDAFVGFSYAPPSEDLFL

[8] = molecular target: Serine/threonine-protein kinase SIK1 (Homo sapiens) (UniProt P57059); conditions: at 1 µM
Serine/threonine-protein kinase SIK1 (Homo sapiens), sequence (P57059 whole entry): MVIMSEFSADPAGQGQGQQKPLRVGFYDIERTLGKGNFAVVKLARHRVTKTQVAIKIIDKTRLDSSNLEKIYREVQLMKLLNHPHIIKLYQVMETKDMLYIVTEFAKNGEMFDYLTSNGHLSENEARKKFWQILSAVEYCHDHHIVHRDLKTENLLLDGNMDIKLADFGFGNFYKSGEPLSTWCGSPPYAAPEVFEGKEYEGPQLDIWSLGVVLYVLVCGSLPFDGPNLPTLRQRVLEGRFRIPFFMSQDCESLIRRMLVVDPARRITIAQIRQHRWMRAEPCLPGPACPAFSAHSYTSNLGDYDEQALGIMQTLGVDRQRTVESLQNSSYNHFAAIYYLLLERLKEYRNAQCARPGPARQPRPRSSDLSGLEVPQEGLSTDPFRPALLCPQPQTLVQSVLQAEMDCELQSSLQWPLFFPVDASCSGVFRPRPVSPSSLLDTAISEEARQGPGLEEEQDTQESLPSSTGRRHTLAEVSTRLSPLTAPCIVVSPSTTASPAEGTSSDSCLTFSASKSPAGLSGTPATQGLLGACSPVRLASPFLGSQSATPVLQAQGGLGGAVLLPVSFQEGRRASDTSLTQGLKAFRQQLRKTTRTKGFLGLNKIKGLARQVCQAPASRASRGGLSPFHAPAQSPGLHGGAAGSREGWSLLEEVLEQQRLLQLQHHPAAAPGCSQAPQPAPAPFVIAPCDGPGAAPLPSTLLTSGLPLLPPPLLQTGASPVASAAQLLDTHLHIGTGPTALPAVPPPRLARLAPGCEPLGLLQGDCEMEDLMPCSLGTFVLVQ

[9] = molecular target: T4, Mitogen-activated protein kinase 13 (Homo sapiens) (UniProt O15264); conditions: at 1 µM
T4 sequence (whole entry): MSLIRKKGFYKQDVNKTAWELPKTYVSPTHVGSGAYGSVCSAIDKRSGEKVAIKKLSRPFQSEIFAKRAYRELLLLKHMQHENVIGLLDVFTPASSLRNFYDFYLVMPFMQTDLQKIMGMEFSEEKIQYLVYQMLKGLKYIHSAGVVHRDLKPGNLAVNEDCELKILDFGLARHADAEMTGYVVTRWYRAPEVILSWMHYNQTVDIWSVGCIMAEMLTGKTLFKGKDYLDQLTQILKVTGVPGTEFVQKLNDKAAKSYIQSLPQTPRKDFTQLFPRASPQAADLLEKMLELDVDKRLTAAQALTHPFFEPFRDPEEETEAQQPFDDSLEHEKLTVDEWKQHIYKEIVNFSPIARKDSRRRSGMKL

[10] = molecular target: T4, Mitogen-activated protein kinase 13 (Homo sapiens); conditions: at 10 µM

Mitogen-activated protein kinase 11 (Homo sapiens), sequence (Q15759 whole entry): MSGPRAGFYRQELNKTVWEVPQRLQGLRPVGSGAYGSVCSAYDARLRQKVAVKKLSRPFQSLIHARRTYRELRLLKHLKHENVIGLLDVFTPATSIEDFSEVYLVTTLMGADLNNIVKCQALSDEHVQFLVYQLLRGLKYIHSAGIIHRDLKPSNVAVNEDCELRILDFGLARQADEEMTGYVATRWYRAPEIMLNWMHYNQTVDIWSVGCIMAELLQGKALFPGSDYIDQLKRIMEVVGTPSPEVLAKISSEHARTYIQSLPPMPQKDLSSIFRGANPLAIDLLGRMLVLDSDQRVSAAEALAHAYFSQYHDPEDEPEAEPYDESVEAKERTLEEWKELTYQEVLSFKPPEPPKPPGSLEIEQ

SMILES	residual activity [1] [%]	residual activity [2] [%]	residual activity [3] [%]	residual activity [4] [%]	residual activity [5] [%]	residual activity [6] [%]	residual activity [7] [%]	residual activity [8] [%]	residual activity [9] [%]	residual activity [10] [%]
O=C(c1ccccc1)c1ccc(N2CCOCC2)cc1O	96	91	79	95	134	68	88	97		
O=C1NC(=O)c2c1c1c3ccccc3[nH]c1n1cncc21	90	87	66	47	52	38	67	83	93	88
CC(C)(C)c1nc2c3ccc(F)cc3c3c(=O)[nH]ccc3c2[nH]1	62	69	63	68	63	55		31		
O=C1Nc2ccc(Cl)cc2/C1=C/c1cc(Cl)c(O)c(Cl)c1	88	67	64	69	84	55	81	72		93
NC(=O)c1ccc(-c2nc(-c3ccc4c(c3)OCCO4)c(-c3ccccn3)[nH]2)cc1	93	88	98	90	97	89				
O=C1Cc2c([nH]c3ccc(Br)cc23)-c2ccccc2N1	98	89	95	81	99	74	83	91	98	68
O=C(O)/C=C/c1cc(Br)c(Br)c(Br)c1Br	107	126	100	49	83	41	84		103	93
Nc1ncnc2c1cnn2-c1ccccc1	97	85	90	98		68	93			
COc1cc2nccc(Oc3ccc(NC(=O)Nc4cc(C)on4)c(Cl)c3)c2cc1OC	19				103	79				97
O=c1cc(N2CCNCC2)oc2c(-c3ccccc3)cccc12	95	105	80	98		79	90	82		83
CCOC(=O)c1c(C)[nH]c(/C=C2\C(=O)Nc3ccccc32)c1C	98	77			82	76				
Cn1sc(=O)n(Cc2ccccc2)c1=O	89	89	91	96	91		86		100	98
CC(C)[C@H](CO)Nc1nc(Nc2cc(N)cc(Cl)c2)c2ncn(C(C)C)c2n1	119	99			95	51	92			
O=C(CCCc1ccc(-c2ccccc2F)cc1)Nc1ccc(O)cc1	105	95	83	179	131	135			105	96
Fc1ccc(-c2nc3n(c2-c2ccncc2)CCS3)cc1	80	23						139		
CN([C@@H](Cc1ccc(OS(=O)(=O)c2cccc3cnccc23)cc1)C(=O)N1CCN(c2ccccc2)CC1)S(=O)(=O)c1cccc2cnccc12	113		123				83		81	
Nc1ncnc2[nH]nc(Nc3ccc(F)cc3)c12	103		94	74	113	43	80	48	103	94
CSc1nc(-c2ccc(F)cc2)c(-c2ccnc(NC(C)c3ccccc3)c2)[nH]1 (configuration not stated)	10	-2				91		144		
O=c1cc(N2CCOCC2)oc2c1ccc1ccccc12	93	101	105	97	92	86	97	95	100	95
O=C(NC(NC(=S)Nc1ccc(F)c([N+](=O)[O-])c1)C(Cl)(Cl)Cl)C(c1ccccc1)c1ccccc1 (configuration not stated)	98	97		83			77	136	95	104
O=C1Cc2c([nH]c3ccc([N+](=O)[O-])cc23)-c2ccccc2N1	100	103			65	68		100		
NC(=O)Nc1sc(-c2ccc(F)cc2)cc1C(N)=O	89	68					85	28	90	73
CCCC(=O)Oc1ccc2[nH]c(C(=O)c3cc4ccccc4[nH]3)cc2c1	104		101	95	99	96	85	83	104	86
COc1cc2c(cc1OC)-c1n[nH]c(Nc3cccc(F)c3)c1C2	60	25	70		109	98		4	102	74
